Bioassay records: PubChem, The Scripps Research Institute Molecular Screening Center
Only some compounds are listed: those with a hit (about 2.8% of all), similar ones and a draw of the others.
rCAG binder-1: binders of r(CAG) RNA repeats, primary screen, biochemical, fluorescence | AID 651821, 2012 | inhibition, % at 3 µM | r(CAG) RNA repeat, TO-PRO-1 dye displacement fluorescence | 370,000 tested, 1.3% active;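 active means inhibition above the plate cutoff, the mean of all test compounds on that plate plus 3 SD, cut at about 35% in these data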;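 further: 0% = DMSO alone and 100% = 100 µM mitoxantrone as full dye displacement; higher means more dye released from RNA so lower well fluorescence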
MsrA inh: bovine MsrA enzyme inhibitors, primary screen, biochemical, absorbance, HTS. inhibition, % at 15.5 µM. AID 651718, 2012. Methionine sulfoxide reductase A (Bos taurus). 360,000 tested, 0.75% active. purified bovine MsrA, absorbance read-out; in the data active means inhibition above about 4.5%;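 further: 0% = vehicle wells with enzyme and 100% = reference inhibitor wells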
MsrA act: bovine MsrA enzyme activators, primary screen, biochemical, absorbance, HTS; purified bovine MsrA, absorbance read-out; activation, % at 10.6 µM; AID 602163, 2012; 360,000 tested, 0.3% active; in the data active means activation above about 7.5%;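 further: 0% = vehicle and 100% = reference activator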
sPLA2-III inh: human group III sPLA2 inhibitors, primary screen, biochemical, QFRET, BODIPY PC-A2 liposome substrate. QFRET BODIPY PC-A2 liposome hydrolysis, fluorescence. inhibition, % at 12.2 µM. 370,000 tested, 0.56% active;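 active means inhibition above mean plus 3 SD of compounds lying within the high and low control bounds, cut at about 19% in these data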;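 further: 0% = median of test compound wells and 100% = no enzyme DMSO wells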
Target sequence (Q9NZ20 whole entry, looked up): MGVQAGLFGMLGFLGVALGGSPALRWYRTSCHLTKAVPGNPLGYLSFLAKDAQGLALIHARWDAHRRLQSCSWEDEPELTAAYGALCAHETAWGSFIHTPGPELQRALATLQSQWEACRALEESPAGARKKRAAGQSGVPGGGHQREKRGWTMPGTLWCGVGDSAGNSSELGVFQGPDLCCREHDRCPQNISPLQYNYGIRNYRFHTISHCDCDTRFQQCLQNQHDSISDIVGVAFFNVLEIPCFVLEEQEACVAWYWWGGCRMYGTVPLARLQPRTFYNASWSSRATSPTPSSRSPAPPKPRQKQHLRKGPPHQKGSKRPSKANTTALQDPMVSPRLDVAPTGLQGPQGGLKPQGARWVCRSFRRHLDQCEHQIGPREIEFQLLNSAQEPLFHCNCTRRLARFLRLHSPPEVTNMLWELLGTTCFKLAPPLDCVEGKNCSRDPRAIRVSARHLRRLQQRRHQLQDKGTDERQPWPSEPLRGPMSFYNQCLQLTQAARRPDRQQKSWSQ
rCAG binder conf: small molecules binding CAG repeat RNA – biochemical, fluorescence, confirmation; shares compounds with rCAG binder-1; r(CAG) RNA repeat, TO-PRO-1 dye displacement fluorescence; inhibition, % at 3 µM; 4,300 tested, 70% active; AID 652065, 2013;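 active means inhibition above a per-plate cutoff, the mean inhibition of sample wells plus 3 SD, cut at about 35% in these data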;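 further: loss of TO-PRO-1 fluorescence as compound displaces dye from 1x1 AA loop RNA; 0% = DMSO only wells and 100% = 100 µM mitoxantrone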
DNA CAG counter: displacement of TO-PRO-1 from CAG DNA duplex, counter-screen for rCAG RNA repeat binder project, biochemical, fluorescence, TO-PRO-1 dye, d(CAG) DNA oligo | shares compounds with rCAG binder-1 | d(CAG) DNA oligo TO-PRO-1 dye displacement | inhibition, % at 3 µM | 4,300 tested, 94% active;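 active means inhibition above its plate's cutoff, the mean test-well inhibition plus 3 SD, cut at about 4.8% in these data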;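 further: 0% = DNA dye mix with DMSO and 100% = 100 µM mitoxantrone; hits displace the dye from DNA and so lower well fluorescence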
dCAG dye DR: inhibitors of DNA CAG/GTC TO-PRO-1 complex, dose response, counter-screen for rCAG RNA repeat binder project, biochemical, fluorescence, TO-PRO-1 dye | shares compounds with rCAG binder-1 | DNA CAG/GTC duplex TO-PRO-1 dye displacement fluorescence | IC50, µM | 250 tested, 20% active | AID 686960, 2013; in the data active means IC50 below about 10 µM
dCAG DNA bind: TO-PRO-1 dye complex inhibitors on d(CAG) DNA, dose response, counter-screen, biochemical, fluorescence, late stage. shares compounds with rCAG binder-1. 30 tested, 80% active. IC50, µM. d(CAG) DNA duplex TO-PRO-1 dye displacement. AID 720649, 2013
rCAG binder-2: molecules binding r(CAG) RNA repeats, late stage dose response, late-stage follow-up, biochemical, fluorescence, dose response, powder samples. shares compounds with rCAG binder-1. r(CAG) RNA TO-PRO-1 dye displacement. IC50, µM. 30 tested, 100% active. AID 720651, 2013
Numbers without * were called inactive; i = inactive; . = not tested or not shown. Unless noted, how the calls were made is not given here.

SMILES	rCAG binder-1	MsrA inh	MsrA act	sPLA2-III inh	rCAG binder conf	DNA CAG counter	others
Cc1cccc(NC(=O)CN2C(=O)c3ccccc3S2(=O)=O)n1	2	1	-4	8	.	.
O=S(=O)(Nc1ccc(-c2nc3cccnc3s2)cc1)c1ccc(Cl)s1	66*	4	-2	-43	71*	32*	dCAG dye DR=i
CCSc1nnc(NC(=O)CSc2sc3c(O)cc(=O)[nH]c3c2C#N)s1	58*	4	-4	-9	63*	28*
CSc1nncc(-c2ccccc2)n1	-2	0	-3	2	.	.
Cc1cc(=O)oc(C)c1C(=O)NNC(=O)C1(C)CC1Br (stereo not drawn)	1	0	-13	0	.	.
NS(=O)(=O)c1cccc(NC(=O)c2cccc3c(Br)cccc23)c1	13	1	0	7	.	.
Cc1cc(NC(=O)CSc2nc3[nH]c(=O)cc(O)c3s2)ccc1Br	24	0	-5	3	.	.
COCCn1c(SC(C)C(=O)NC2CCCCC2C)nc2ccccc2c1=O (stereo not drawn)	.	.	-7	.	.	.
CCc1nnc(NS(=O)(=O)c2ccc(NC(=O)c3cccc(Cl)c3)cc2)s1	54*	-2	-1	-49	50*	10*	dCAG dye DR=>30
COc1ccc(NC(=O)Cn2nc(C(=O)O)c3ccccc3c2=O)cc1S(=O)(=O)N1CCCCC1	16	-1	-6	-2	.	.
Cc1c(C(=O)Nc2nc(-c3ccccn3)cs2)oc2ccccc12	.	.	-5	.	.	.
COc1ccc(C(=O)NC(=S)Nc2ccc(S(=O)(=O)Nc3cc(OC)nc(OC)n3)cc2)cc1	58*	0	-6	-14	55*	20*
CCCc1cc2c(cc1NS(=O)(=O)c1ccc(CCNC(C)=O)cc1)OCO2	-1	-1	3	-11	.	.
CC(C)CC(=O)Nc1sc2c(c1C(=O)O)CCCCC2	4	-1	-7	-2	.	.
Cc1ccccc1/C=C1\SC(=S)N(/N=C/c2cc([N+](=O)[O-])ccc2O)C1=O	37*	1	-8	-3	34	10*
NC(CCc1ccccc1)c1csc(Nc2ccc(C(F)(F)F)cn2)n1 (stereo not drawn)	15	0	-6	13	.	.
O=C(O)CCC(=O)N1N=C(c2ccccc2)CC1c1ccc(Br)cc1 (stereo not drawn)	13	0	-1	-4	.	.
Cc1cccc(NC(=O)c2cc(S(=O)(=O)N3CCOCC3)cn2C)c1C	2	-1	-1	6	.	.
Oc1c(N=Nc2nn[nH]n2)ccc2ccccc12	47*	2	-1	-9	61*	30*
O=C(N/N=C/C(Cl)=C\c1ccccc1)c1cnccn1	2	4	-17	1	.	.
O=C(O)CC(NC(=O)c1sc2ccccc2c1Cl)c1ccc(OC2CCCC2)cc1 (stereo not drawn)	59*	0	-3	-25	73*	25*	dCAG dye DR=i
CN(C)CCCNC(=O)CC1C[C@H](C(=O)N2CCOCC2)[C@@]2(CCC3CCCC3)c3[nH]c4ccccc4c3CCN2C1=O (stereo partly drawn)	9	1	1	12	.	.
CC[C@@H]1C=C(C(=O)O)[C@H](c2ccc(Cl)c(Cl)c2)N1S(=O)(=O)c1ccc(C)cc1	46*	0	-2	-21	41*	12*
Cc1cc(NC(=O)Nc2cccc(Cl)c2)no1	3	1	-2	-7	.	.
O=C(O)/C(=C\c1ccc(F)cc1)c1ccc(-c2ccccc2)cc1	38*	2	-2	-26	40*	9.7*
SMILES	rCAG binder-1	MsrA inh	MsrA act	sPLA2-III inh	rCAG binder conf	DNA CAG counter	others
Cc1ccc(C(=O)Nc2nc(-c3ccco3)c(-c3ccco3)s2)o1	73*	2	-8	-12	18	8.1*
CCC(c1nnnn1Cc1ccco1)N(CCc1ccccc1)Cc1cc2cc(C)ccc2[nH]c1=O (stereo not drawn)	21	3	-2	0	.	.
CS(=O)(=O)N(Cc1ccccc1)c1ccc(C(=O)Nc2ccccc2Sc2ccccc2)cc1	-1	0	-5	2	.	.
CC1(C(=O)NNC(=O)c2ccc(=O)oc2)CC1Br (stereo not drawn)	43*	1	-4	-10	60*	24*	dCAG dye DR=9.9*
COc1cc(/C=N/Nc2ccc(Cl)c(C(=O)O)c2)ccc1OC(=O)c1cccs1	54*	3	-4	-15	69*	30*
Cc1cc(C)c(Nc2cc(S(=O)(=O)O)c(N)c3c2C(=O)c2ccccc2C3=O)c(C)c1	94*	0	-14	-42	93*	79*
N#C/C(=C\C=C\c1ccccc1)C(=O)NCc1ccco1	3	4	-6	-6	.	.
CCOC(=O)C(NC(=O)c1ccccc1)=C1C=C(C)OC(C)=C1	4	3	-6	1	.	.
CCOC(=O)c1c(NC(=O)C2C3CCC(O3)C2C(=O)O)sc2c1CCC(CC)C2 (stereo not drawn)	25	2	-5	-7	.	.
O=C(O)c1cc(-c2ccc(/C=N/Nc3ccc(Cl)cc3)o2)ccc1Cl	67*	2	-16	-8	67*	28*
O=C(C1CCC(=O)N(C2CCCCCC2)C1)N1CCN(c2ccccc2Cl)CC1 (stereo not drawn)	-5	0	3	2	.	.
CCCCC[C@@H]1C=C(C(=O)O)[C@H](c2ccc(OC)c(OC)c2)N1S(=O)(=O)c1ccc(C)cc1	50*	0	-4	-14	44*	14*
COc1ccc(/C=C2\SC(=S)N(CCCC(=O)Nc3ccc(C(=O)O)cc3)C2=O)cc1OC	64*	1	-8	-18	53*	18*
CCOc1cc(/C=C2/SC(=S)N(CC(=O)O)C2=O)ccc1OC(=O)c1cccs1	58*	2	-9	-19	71*	30*	dCAG dye DR=i
Clc1ccc(CN2CCN(N=Cc3ccncc3)CC2)cc1	0	.	.	3	.	.
